Here are results for five molecules from PubChem BioAssay.

SMILES strings stand for the structures. Records with an inconclusive call do not appear. Active and inactive are the calls of the source.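 Rule for the calls, unless noted: active = growth inhibition above 25% in both replicates, a cutoff set 3 SD above the mean; inconclusive = above 25% in only one replicate; inactive = the rest.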

The nature of experiment [1]: reducers of endogenous Her2 protein level, primary screen, SKBR3 breast tumor cells, AlphaScreen, ATP viability (AID 461;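 active = Her2 level under about 52% in both replicate screens, with viability over 70% of control, limit read from the data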;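 for Her2 level: lower value means less Her2 protein in the cells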;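 for viability: percent of carrier control wells set as 100% viability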). Conditions: 18-24 h, measured here: SKBR3 viability, ATP luminescence, at 10 µM. In general terms: In Alpha technology, singlet oxygen from a donor bead excites a nearby acceptor bead.
The target of experiment [2] is Receptor tyrosine-protein kinase erbB-2 (Homo sapiens) (UniProt P04626). The description is as above. The following applies: 18-24 h, at 10 µM, stronger effect = lower value.
Sequence of Receptor tyrosine-protein kinase erbB-2 (Homo sapiens) (P04626 whole entry, looked up): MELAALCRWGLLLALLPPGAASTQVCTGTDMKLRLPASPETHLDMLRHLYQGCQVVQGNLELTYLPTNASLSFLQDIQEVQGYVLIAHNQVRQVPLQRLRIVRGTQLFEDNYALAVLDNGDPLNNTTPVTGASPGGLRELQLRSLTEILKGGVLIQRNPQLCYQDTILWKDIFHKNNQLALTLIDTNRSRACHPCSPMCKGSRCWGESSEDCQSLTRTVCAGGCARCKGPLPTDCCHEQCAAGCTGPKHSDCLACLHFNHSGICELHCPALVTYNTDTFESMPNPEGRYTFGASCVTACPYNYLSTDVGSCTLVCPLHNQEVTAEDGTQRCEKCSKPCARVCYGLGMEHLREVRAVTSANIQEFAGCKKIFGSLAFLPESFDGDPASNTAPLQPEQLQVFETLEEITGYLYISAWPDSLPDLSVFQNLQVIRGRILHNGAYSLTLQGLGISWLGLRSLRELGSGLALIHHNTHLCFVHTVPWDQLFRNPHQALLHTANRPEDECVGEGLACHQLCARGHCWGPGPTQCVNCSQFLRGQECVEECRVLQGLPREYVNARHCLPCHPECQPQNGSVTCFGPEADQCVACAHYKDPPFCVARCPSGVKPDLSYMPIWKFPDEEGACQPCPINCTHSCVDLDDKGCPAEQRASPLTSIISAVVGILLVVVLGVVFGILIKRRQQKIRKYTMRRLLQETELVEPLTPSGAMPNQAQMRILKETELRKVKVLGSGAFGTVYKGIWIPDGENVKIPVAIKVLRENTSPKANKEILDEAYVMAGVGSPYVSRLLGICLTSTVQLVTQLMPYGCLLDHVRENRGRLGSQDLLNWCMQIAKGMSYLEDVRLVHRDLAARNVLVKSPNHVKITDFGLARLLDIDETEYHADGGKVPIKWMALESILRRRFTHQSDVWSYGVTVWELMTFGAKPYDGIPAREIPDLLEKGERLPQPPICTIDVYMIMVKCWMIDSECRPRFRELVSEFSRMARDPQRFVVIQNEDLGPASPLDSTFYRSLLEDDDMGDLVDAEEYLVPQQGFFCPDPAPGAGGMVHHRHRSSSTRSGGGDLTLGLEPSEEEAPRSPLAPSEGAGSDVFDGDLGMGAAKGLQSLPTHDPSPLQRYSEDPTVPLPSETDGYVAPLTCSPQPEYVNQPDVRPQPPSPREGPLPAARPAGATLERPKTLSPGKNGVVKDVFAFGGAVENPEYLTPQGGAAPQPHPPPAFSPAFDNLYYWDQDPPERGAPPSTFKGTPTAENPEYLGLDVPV
A short description of experiment [3]: SK-BR-3 cell growth inhibitors, pilot screen, 24 h, human (AID 572;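 active = viability at or below 10% of carrier control in both of two separate runs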;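 note: compound exposure lasted between 18 and 24 h rather than exactly 24 h; 100% = carrier-treated control wells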). The following applies: SK-BR-3 viability, CellTiter-Glo luminescence, at 10 µM, stronger effect = lower value. (In general: In ATP-based viability assays light output follows the ATP content of the culture.)
Experiment [4] can be described thus: HUVEC growth inhibition – cell-based, human, primary screen (AID 575;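 active = viability at or below 30% in both replicate assays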;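 note: 100% = median of untreated cell wells with 0.1% DMSO on each plate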). Conditions: HUVEC proliferation, CellTiter-Glo luminescence, 72 h; at 10 µM; stronger effect = lower value.
A short description of experiment [5]: growth inhibitors of H69AR lung tumor, primary screen, human, duplicate replicates (AID 580;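 active = viability at or under a set limit in both replicates, limit being median viability minus 3 SD, cut at about 48% in these data, passing the limit was not always enough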;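 note: 100% = mean luminescence of untreated wells and 0% = no signal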). Conditions: H69AR lung tumor cells viability, ATP luminescence, 72 h; at 10 µM; stronger effect = lower value.
Experiment [6] can be described thus: reversal of MRP1-mediated doxorubicin resistance, pilot screen, H69AR cells, doxorubicin co-treatment (AID 601;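 active = viability loss from added drug above about 55%, and viability with drug at most 40%, in both replicates, limit read from the data, passing the limit was not always enough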). Conditions: CellTiter-Glo, 72 h, at 10 µM; for differential viability (reversal): stronger effect = higher value.
Experiment [7] can be described thus: 384-well plate pilot, post-Golgi transport modulator project, inhibition of yeast transport mutant growth (AID 636; in the data active = inhibition above about 31%). Conditions: absorbance 615 nm, about 18 h, stronger effect = higher value.
A short description of experiment [8]: growth suppression of yeast trafficking mutant, preliminary HTS, modulators of trafficking downstream of Golgi apparatus project, 1536-format plate, OD 615 nm (AID 637; in the data active = inhibition above about 30%). The following applies: yeast transport mutant growth, absorbance 615 nm, 18 h; stronger effect = higher value.
Experiment [9] is described as follows: OD615 S. cerevisiae growth inhibition, permissive medium, pilot counter-assay, permissive growth control for S. cerevisiae lifespan shortening project (AID 705). Conditions: OD615, 24 h, at 10 µM, stronger effect = higher value.
Experiment [10] can be described thus: Restrictive medium S. cerevisiae growth inhibition, OD615, pilot screen of yeast lifespan reduction project, restrictive growth control (AID 706;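 active = growth inhibition above a set limit, 3 SD over mean compound inhibition, in both replicates, cut at about 43% in these data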;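 note: modified DeaD lifespan yeast strain shifted to restrictive glucose medium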). Conditions: OD615, 48 h, at 10 µM, stronger effect = higher value.
The nature of experiment [11]: viability gain of MRP-1-high H69AR cells under doxorubicin, pilot screen, MRP-1 activator project, CellTiter-Glo, duplicate (AID 807;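 active = viability increase at or above a cutoff of the median across tested compounds plus 3 SD, cut at about 8.5% in these data, passing the limit was not always enough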;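 note: compound pretreatment 18-22 h then 72 h combined with doxorubicin; 0% = doxorubicin alone and 100% = vehicle without doxorubicin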). Conditions: H69AR viability with doxorubicin, CellTiter-Glo luminescence; at 10 µM; stronger effect = higher value.
Experiment [12] is described as follows: growth suppression of beta-catenin knockout HCT116, pilot screen, human colon tumor cells (AID 823;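 active = cell viability at or below a set limit in both duplicate runs, the limit being the all-compound median minus 4 SD, cut at about 23% in these data, passing the limit was not always enough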;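 note: 0% = wells killed by 20 µM Hyamine and 100% = untreated DMSO cell wells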). Conditions: CellTiter-Glo, 60 h, at 10 µM, stronger effect = lower value.
Experiment [13] can be described thus: growth suppression of PTEN-deleted HCT116, pilot screen, cell-based, HCT116 clonal line, CellTiter-Glo (AID 824;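 active = viability at or below 27.92% in each of two runs, the all-compound median minus 4 SD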;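 note: 0% = 20 µM Hyamine control and 100% = vehicle cell control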). Conditions: 60 h, at 10 µM, stronger effect = lower value.
Experiment [14] in a line: inhibitors of the yeast RAM network, pilot screen, dse1pr::URA3 reporter, 5-FOA selection (AID 869;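 active = inhibition over a set limit, the all-compound mean plus 3 SD, in both replicate runs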;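 note: 0% = DMSO wells with no growth and 100% = 10 µM 1-NA-PP1 with full growth; RAM network block rescues cells from 5-FOA so hits raise OD615 growth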). Conditions: S. cerevisiae dse1pr::URA3 5-FOA growth, OD615, 2 d; at 10 µM; stronger effect = higher value; strain carries analog-sensitive mutant Cbk1 kinase.
Experiment [15] in a line: RAM signaling pathway blockade in yeast – S. cerevisiae, Pdr1DBD-CYC8 efflux-inhibited sensitized strain, primary screen (AID 1298;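 active = RAM network inhibition above 8.4% in each of two replicates, 3 SD over the compound average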;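 note: 0% = DMSO untreated cells without growth and 100% = 10 µM 1-NA-PP1 full growth; higher means more yeast growth rescued from 5-FOA killing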). Conditions: S. cerevisiae cbk1-as DSE1-URA3 strain, 5-FOA growth OD615, 2 d; at 50 µM; stronger effect = higher value.
[16] abbreviates: H69AR cells + 2 uM doxorubicin, measured here: viability with 2 uM doxorubicin, stronger effect = lower value.
[17] abbreviates: H69AR cells, compound alone cytotoxicity.

In the case of `CC1(C)NC(=O)N(CC(O)COc2cccc(F)c2)C1=O` (stereo not given), the viability in experiment [1] is 97%; in experiment [3], 97% (inactive); in experiment [4], 110% (inactive); in experiment [5], 101% (inactive); in [6] (setting [16]) it was 99.8%; in experiment [6] (setting [17]) it was 101%. Further, the viability in experiment [12] is 99.9% (inactive); in experiment [13], 97.9% (inactive). In addition, the Her2 level in experiment [2] was 112% (inactive). Also, the differential viability (reversal) in [6] (H69AR cells + 2 uM doxorubicin) was 1.67% (inactive). Also, the inhibition in experiment [7] was 3.73% (inactive); in [8], -1% (inactive); in experiment [14], 1.2% (inactive). The results for the growth inhibition in experiment [9] and in [10] were -3.19% (inactive) and -1.89% (inactive), respectively. For the same molecule, in experiment [11], the viability increase is -0.02% (inactive). Further, the RAM network inhibition in experiment [15] is 1.81% (inactive).
Regarding `CCOCCCNC(=O)c1ccc2c(c1)N(Cc1ccccc1)C(=O)CS2=O` (stereo not given), the viability in experiment [1] is 104%; in [3], 104% (inactive); in experiment [4] it was 103% (inactive); in experiment [5], 106% (inactive); in experiment [6] (setting [16]), 96.1%; in [6] (setting [17]) it was 106%. Also, the viability in experiment [12] is 102% (inactive); in experiment [13], 93.1% (inactive). Moreover, in experiment [2], the Her2 level was 103% (inactive). Besides, the differential viability (reversal) in [6] (H69AR cells + 2 uM doxorubicin) was 10.2% (inactive). For the same molecule, the values for the inhibition in [7], in [8] and in experiment [14] were 0.13% (inactive), -10.7% (inactive) and 1.42% (inactive), respectively. Further, the growth inhibition in experiment [9] was -5.99% (inactive); in [10], 6.05% (inactive). In experiment [11], the viability increase was -0.16% (inactive). For the same molecule, the RAM network inhibition in experiment [15] is -0.72% (inactive).
`COc1ccc(N(CC(=O)O)S(=O)(=O)c2ccc(OC)c(OC)c2)cc1`: the viability was 112% in [1]; 112% (inactive) in experiment [3]; 108% (inactive) in experiment [4]; 90.3% (inactive) in experiment [5]; 94.1% in experiment [6] (setting [16]); 90.3% in [6] (setting [17]). Also, the viability is 105% (inactive) in experiment [12] and 99.1% (inactive) in experiment [13]. In addition, in [2], the Her2 level is 102% (inactive). Besides, the differential viability (reversal) in experiment [6] (H69AR cells + 2 uM doxorubicin) was -3.8% (inactive). Further, the inhibition is -3.38% (inactive) in experiment [7], 1.31% (inactive) in experiment [8] and -0.04% (inactive) in [14]. Besides, the growth inhibition in experiment [9] was -15.1% (inactive); in [10], -11.2% (inactive). For the same molecule, the viability increase in experiment [11] is -1.32% (inactive). Moreover, the RAM network inhibition in experiment [15] is 0.87% (inactive).
With `CCOC(=O)Cc1nnc(NC(=O)c2ccccc2OCC)s1`, the viability is 100% in experiment [1]; 100% (inactive) in [3]; 103% (inactive) in experiment [4]; 98% (inactive) in experiment [5]; 88.1% in experiment [6] (setting [16]); 98% in experiment [6] (setting [17]). The viability in experiment [12] and in [13] was 102% (inactive) each time. Further, the Her2 level in experiment [2] is 92.5% (inactive). For the same molecule, the differential viability (reversal) in experiment [6] (H69AR cells + 2 uM doxorubicin) is 9.93% (inactive). Further, the inhibition in [7] was 0% (inactive); in [8], -4.26% (inactive); in experiment [14] it was 1.33% (inactive). In addition, the growth inhibition is -9.41% (inactive) in experiment [9] and -14.8% (inactive) in experiment [10]. The viability increase in experiment [11] was -0.28% (inactive). Besides, in [15], the RAM network inhibition is 3.5% (inactive).
Take `CCC(Oc1ccccc1)C(=O)Nc1ccccc1OC` (stereo not given): the viability is 86% in [1]; 86% (inactive) in [3]; 99.4% (inactive) in experiment [4]; 97.4% (inactive) in experiment [5]; 84.8% in experiment [6] (setting [16]); 97.4% in experiment [6] (setting [17]). In addition, the viability in experiment [12] was 90% (inactive); in experiment [13], 87% (inactive). Besides, the Her2 level in experiment [2] was 72.5% (inactive). For the same molecule, in experiment [6] (H69AR cells + 2 uM doxorubicin), the differential viability (reversal) was 12.6% (inactive). Besides, the inhibition in experiment [7] was -6.35% (inactive); in experiment [8] it was 3.61% (inactive); in experiment [14], 1.94% (inactive). In addition, the figures for the growth inhibition in experiment [9] and in experiment [10] were -1.92% (inactive) and 8.91% (inactive), respectively. For the same molecule, the viability increase in experiment [11] was -3.52% (inactive). In addition, the RAM network inhibition in experiment [15] is 5.73% (inactive).

By viability is commonly meant a read-out of living cells in per cent, often relative to untreated cells. What is called inhibition is the relative decrease from the control value, in per cent.
